# Screens from PubChem.
# MCF10A rerep: inducers of DNA re-replication in MCF 10A breast cells | MCF 10A DNA re-replication, Hoechst nuclear intensity, 48 h | Potency, µM (series often up to 46.1 µM), most hits filed as activators | actives 2.9% (n = 350,000) | AID 624296; also: nearly all actives have a fitted effect of over 50% in size
# IL-1B inflam inh: inflammasome signaling inhibition, IL-1 beta readout | activity change, % at 57.5 µM | AID 743279 | actives 4.7% (n = 360,000) | THP-1 LPS/ATP IL-1B secretion, AlphaLISA, 16 h; hits give low values; in the data active = activity change below about -50%; inconclusive = mostly about -30% to -49%
#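 Secreted IL-1B measured by AlphaLISA bead assay after 16 h compound exposure of THP-1 cells; compounds (final up to 57.5 uM) added 1 h before LPS (250 ng/mL) and ATP (1.25 mM) stimulation; lower signal means less secretion.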
# VP16 counter: inhibits Gal4-VP16 luciferase reporter, ROR gamma counter-screen; Drosophila S2 Gal4-VP16 UAS-luciferase, luminescence, 20 h; Potency, µM (titrated, usually from 53.6 µM), hits mostly inhibitors; actives 3.5% (n = 310,000);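 also: Gal4-VP16 expression switched on by copper sulfate through the metallothionein promoter; nearly all actives have a fitted effect of over 50% in size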
# SW480 rereplic: induces DNA re-replication in SW480 colon adenocarcinoma cells; SW480 DNA re-replication, Hoechst DNA content imaging, 48 h; Potency, µM (doses to about 46.1 µM), actives largely listed as activators; actives 1.8% (n = 340,000); AID 624297; also: nearly all actives have a fitted effect of over 55% in size
#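 Image-based read-out: total Hoechst fluorescence of nuclei (405 nm excitation, 500-530 nm emission), with hits raising the fraction of high-intensity nuclei. SW480 colon cells incubated 48 hr with compounds at 37 C.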
# RORgamma inh: blocks mouse ROR gamma transcriptional activity; Drosophila S2 Gal4-RORgamma UAS-luciferase reporter, 20 h; Potency, µM (series often up to 53.6 µM), most hits filed as inhibitors; actives 5.4% (n = 310,000); AID 2551; also: nearly all actives have a fitted effect of over 60% in size
# Target sequence (P51450 whole entry, looked up, the tested form may be a part): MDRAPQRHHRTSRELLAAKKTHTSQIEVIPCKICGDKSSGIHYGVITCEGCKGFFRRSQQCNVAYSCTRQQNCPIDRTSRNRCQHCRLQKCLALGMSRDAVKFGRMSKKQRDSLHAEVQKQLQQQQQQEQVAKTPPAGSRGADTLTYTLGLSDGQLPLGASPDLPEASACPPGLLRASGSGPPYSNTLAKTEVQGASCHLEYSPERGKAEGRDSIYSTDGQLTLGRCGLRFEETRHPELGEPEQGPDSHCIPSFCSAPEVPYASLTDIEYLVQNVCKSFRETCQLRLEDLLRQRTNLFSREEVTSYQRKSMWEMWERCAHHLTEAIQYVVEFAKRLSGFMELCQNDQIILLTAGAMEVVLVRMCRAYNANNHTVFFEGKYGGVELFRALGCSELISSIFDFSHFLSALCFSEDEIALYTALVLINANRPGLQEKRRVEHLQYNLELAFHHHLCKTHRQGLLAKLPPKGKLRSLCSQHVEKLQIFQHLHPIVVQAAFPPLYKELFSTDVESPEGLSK
#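 Drosophila Schneider cells stably carrying a metallothionein-driven Gal4 DBD–ROR gamma fusion and a UAS-Photinus luciferase reporter were exposed to compound for 1 hr, then induced with copper sulfate (700 uM final) for 20 hr at ambient temperature before luminescence reading.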
# Hits are given with their value; n = inactive; u = inconclusive; x = no result shown; [ ] = another dose, or the depositor's remark. Hits are enriched below; roughly 11% of the tested compounds scored in any of these assays. Unless noted, calls follow the shape of the dose curve; as a rule, active = well fitted curve in the direction sought with a large enough effect; inconclusive = small, poorly fitted or top-dose-only effect, or another doubt; inactive = no such curve, though single readings can be large; an effect the other way counts as inactive or inconclusive.
SMILES,MCF10A rerep,IL-1B inflam inh,VP16 counter,SW480 rereplic,RORgamma inh
Cc1ccccc1OCc1nc2ccccc2n1C,n,n,u,n,20µM
COc1ccc(S(=O)(=O)N2CCCOC2CNC(=O)C(=O)NCCO)cc1 (stereo not given),x,n,x,x,x
CC1=C(C(=O)OC(C)C)C(c2ccccc2)NC(=S)N1C (stereo not given),n,n,u,u,14µM
CNC(=O)c1[nH]cnc1C(=O)N[C@@H](C)C(=O)OC(C)(C)C,u,n,n,n,n
O=C(NCCCN1CCOCC1)c1ccc2c(=O)n(Cc3ccc(Cl)cc3)c(=S)[nH]c2c1,u,n,u,u,11.2µM
CCOC(=O)c1c(C)oc2c1c(CN1CCN(CCO)CC1)c(O)c1ccccc12,u,-97.8,u,u,u
COC(=O)C1=C(C)NC(C)=C(C(=O)OC)C1c1ccc(-c2cc(Cl)ccc2Cl)o1,u,-68,n,n,n
Oc1c(Cl)cc(Cl)cc1C=Nc1ccccc1N1CCCC1,x,x,u,x,16µM
CCCC(=O)NC(c1ccco1)c1cc([N+](=O)[O-])c2cccnc2c1O (stereo not given),n,n,5.01µM,u,5.62µM
Cn1cc([N+](=O)[O-])c(C(=O)Nc2nccs2)n1,4.61µM,-98.0,n,u,n
Cc1cccc(N(C)C(=O)c2cc3cc4ccc(C)cc4nc3o2)c1,10µM,n,n[0.365 µM],u,n
CCOc1ccc(OCCCC(=O)N2CCN(S(=O)(=O)c3ccccc3C#N)CC2)cc1,n,-52,x,n,x
S=C(NCc1ccccc1)Nc1nccs1,n,n,1.3µM,n,0.89µM
Cc1sc(NC(=O)c2ccc(=O)n(C)n2)nc1-c1ccccc1,23µM,u,n,n,n
COc1ccc(C(CC(=O)c2ccc(C)cc2)C(C#N)C#N)cc1OC (stereo not given),20.6µM,-100.0,u,u,u
c1ccc(-c2nc(NCC3CC3)nc3ccsc23)cc1,x,n,x,x,x
CCN(CC)CCNc1ncnc2c1sc1nc(N3CCCC3)c3c(c12)CC(C)(C)OC3,21µM,-75,u,n,11µM
S=C1NC2(CCCCC2)Nc2ccccc21,n,n,u,n,7.1µM
CC(C)(C)C(=O)Nc1nnc(-c2ccncc2)o1,n,n,17.8µM,n,11.2µM
FC(F)(F)c1cccc(NC(=S)N2CCCCCC2)c1,n,n,n,n,n
CCOC(=O)c1c(NC(=O)CC2SC(N)=NC2=O)sc2c1CCC(C)C2 (stereo not given),n,-52,n,n,n
CC(C)CCOc1cccc(OCC(=O)Nc2ccncc2)c1,u,n,8.9µM,n,u
O=C(/C=C\Nc1ccc2c(c1)OCO2)c1ccc(Cl)s1,n,n,n,n,n
O=C(c1nsnc1-c1ccccc1O)N1CCCCC1,n,n,n,n,n
O=C(N/N=C/c1ccccc1C(=O)O)c1ccc(COc2cccc3cccnc23)cc1,n,n,n,n,n
SMILES,MCF10A rerep,IL-1B inflam inh,VP16 counter,SW480 rereplic,RORgamma inh
COc1cc(OC)cc(C(=O)NNC(=O)c2ccc3ccccc3n2)c1,n,n,x,u,x
Cn1c(N2CCOCC2)c(/C=N/O)c2ccccc21,n,n,n[10 µM],n,n
CC(C)CN(C(=O)CCCc1nc2ccccc2c(=O)[nH]1)c1c(N)n(Cc2ccccc2)c(=O)[nH]c1=O,n,n,x,n,x
Cc1ccnc(Sc2ccc([N+](=O)[O-])cn2)n1,n,n,n,n,n
CCc1ccc(CCC(=O)Nc2ccc(Br)cc2)o1,n,u,n,u,n[1.91 µM]
CCN1CCN(CC(=O)c2ccc(OC)cc2)CC1,2.06µM,n,n,n,n
CC(C)C[C@H](NC(=O)[C@H](C)NC(=O)CNC(=O)[C@H](CCCCN)NC(=O)[C@H](CCCN=C(N)N)NC(=O)[C@H](C)NC(=O)[C@H](Cc1ccccc1)NC(=O)[C@@H](N)CCCN=C(N)N)C(=O)N[C@@H](CCCN=C(N)N)C(=O)N[C@@H](CCC(N)=O)C(=O)N[C@@H](CCCCN)C(=O)N[C@@H](CC(N)=O)C(=O)N[C@H](C(N)=O)C(C)C,x,x,n,x,n
Cc1cc(OCC(=O)Nc2ccncc2)c(C)cc1Br,n,n,13µM,n,u
Oc1cccc(/C=N/NC(=S)Nc2cccnc2)c1O,u,-96,5.6µM,u,4.5µM
Cc1ccccc1C(=O)NNC(=O)C12CC3CC(CC(C3)C1)C2,n,n,n,n,n
O=C1CCCC(C(C(=O)OCc2ccccc2)C(=O)OCc2ccccc2)C1 (stereo not given),x,x,n,x,n
COc1ccc(Cc2nnc(NC(=O)c3c(-c4ccccc4)noc3C)s2)cc1,u,n,u,n,16µM
NNC(=O)c1n[nH]c2c1CC(C1CCCCC1)CC2 (stereo not given),u,n,x,n,x
CCN(CC)CCn1c2ccccc2c2n[nH]c(=S)nc21,n,n,x,n,x
COc1ccc(-c2cc(C(=O)N3CCN(c4ccccc4)CC3)c3ccccc3n2)cc1,13µM,n,n,1.8µM,n
NC(=S)NN=C1c2cc(OCCN3CCOCC3)ccc2-c2ccc(OCCN3CCOCC3)cc21,u,-96.0,3.16µM,u,1.26µM
CC(C(=O)Nc1ccc(O)cc1)c1cccc(C(=O)c2ccccc2)c1 (stereo not given),u,-50.6,u,u,n
O=c1c(/C=N\NS(=O)(=O)c2ccccc2)coc2ccc(Cl)cc12,u,n,x,n,x
CC1(C(=O)NS(=O)(=O)c2ccc(C#N)cc2)CCN1C(=O)Cc1cccc2ccccc12 (stereo not given),x,n,x,x,x
CC1(C(=O)NCc2ccco2)CCN1C(=O)C1(c2ccccc2)CC1 (stereo not given),x,-107,x,x,x
O=C(CCl)NC(Cc1ccccc1)C(=O)OCC(=O)c1ccc(-c2ccccc2)cc1 (stereo not given),n,-86,x,n,x
COc1ccc(/C(C)=N/N=C(N)N)c(O)c1,n,n,n,n,n
COc1ccc(NC(=O)CN2C(=O)NC(C)(Cc3ccc(OC)c(OC)c3)C2=O)cc1 (stereo not given),x,n,x,x,x
COC(=O)C1(C(=O)OC)C/C=C\CCN(S(=O)(=O)c2ccccc2[N+](=O)[O-])CC1,x,n,x,x,x
COCCNC(=S)Nc1ccc(S(=O)(=O)Nc2ncccn2)cc1,n,n,n,n,n
SMILES,MCF10A rerep,IL-1B inflam inh,VP16 counter,SW480 rereplic,RORgamma inh
CCOc1cccc(/C=C/c2cc(C(=O)O)c3ccccc3n2)c1OC,n,n,u,n,4.47µM
CC(=O)c1cccc(-c2ccnc3c2CC(C(=O)NCc2ccco2)O3)c1 (stereo not given),x,n,x,x,x
CC(Oc1ccc(Br)cc1)C(=O)Nc1nc(-c2ccccn2)cs1 (stereo not given),n,-99,3.2µM,u,2.5µM
COC(=O)Nc1ccc(SCC(=O)c2ccc(Cl)cc2)cc1,n,-62,n,n,n
Cc1ccc(NC(=O)c2cc(N3C(=O)C=CC3=O)ccc2Cl)cc1C,u,n,7.9µM,u,u
CCC(C)(C)NC(=O)CCCSc1nc2ccccc2s1,n,n,n,n,n
Clc1ccccc1-c1nc2ccccc2c2nc3ccccc3n12,n,n,20µM,n,n
